Screening data deposited in PubChem by Johns Hopkins Ion Channel Center.
Most compounds without a hit are left out; they make up all but 1.6% or so of the library.
KCNQ2 enhance: enhances the rat KCNQ2 potassium channel | CHO-K1 KCNQ2, FluxOR thallium flux fluorescence; active compounds read high | actives 0.54% (n = 310,000) | O88943 | B-score at 10 µM;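 active = fluorescence ratio B-score at least 3 SD of library B-scores, with initial fluorescence B-score within 3 of them, cut at about 5.3 in these data; same plate scores as AID 2156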;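 note: B-score of peak minus minimum over baseline fluorescence ratio after K+ and Tl+ stimulus; positive B-score means potentiation of KCNQ2 with more thallium influx and brighter signal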
Target sequence (O88943 whole entry, looked up): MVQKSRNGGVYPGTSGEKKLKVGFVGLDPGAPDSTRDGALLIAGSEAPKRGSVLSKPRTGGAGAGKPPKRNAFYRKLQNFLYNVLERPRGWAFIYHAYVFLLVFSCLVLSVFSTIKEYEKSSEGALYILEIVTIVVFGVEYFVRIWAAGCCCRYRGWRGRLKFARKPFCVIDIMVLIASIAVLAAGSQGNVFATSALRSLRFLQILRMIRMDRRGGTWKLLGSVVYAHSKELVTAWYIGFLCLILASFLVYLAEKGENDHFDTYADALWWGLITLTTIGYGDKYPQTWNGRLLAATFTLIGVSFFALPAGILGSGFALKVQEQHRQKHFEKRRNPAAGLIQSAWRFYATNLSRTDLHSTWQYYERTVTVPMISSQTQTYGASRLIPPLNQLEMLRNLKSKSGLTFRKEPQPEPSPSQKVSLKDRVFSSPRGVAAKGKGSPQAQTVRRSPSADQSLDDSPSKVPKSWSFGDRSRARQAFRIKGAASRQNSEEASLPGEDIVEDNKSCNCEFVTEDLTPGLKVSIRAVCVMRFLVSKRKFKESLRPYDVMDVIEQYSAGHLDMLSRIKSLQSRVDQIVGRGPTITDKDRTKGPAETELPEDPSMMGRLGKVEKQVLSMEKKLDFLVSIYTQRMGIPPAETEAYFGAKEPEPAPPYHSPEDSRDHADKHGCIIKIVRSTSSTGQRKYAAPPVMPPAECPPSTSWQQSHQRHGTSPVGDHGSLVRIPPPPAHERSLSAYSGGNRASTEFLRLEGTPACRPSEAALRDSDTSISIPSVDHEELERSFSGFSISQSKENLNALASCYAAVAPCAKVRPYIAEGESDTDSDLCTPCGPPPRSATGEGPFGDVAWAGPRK
KCNQ2 block: KCNQ2 (rat) channel inhibition. CHO-K1 KCNQ2, FluxOR thallium flux, 20 min; active compounds read low. B-score at 10 µM. actives 1.1% (n = 310,000);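 active = fluorescence ratio B-score at most minus 3 library SDs, with starting brightness B-score within 2 library SDs, cut at about -5.5 in these data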
Kir21 confirm: confirmation of mouse Kir2.1 potassium channel inhibitors; shares compounds with KCNQ2 enhance; Kir2.1-expressing cells, FluxOR thallium flux fluorescence; active compounds read low; Tl flux remaining, % of negative control (active compounds read low), % at 10 µM; actives 41% (n = 2,300);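 active = Primary-screen hit whose thallium flux fell at least 3 control SD below untreated wells in both duplicates, with normal baseline fluorescence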
HEK293 Tl flux: parental HEK293 activity in Kir2.1 inhibitor counter-screen; FluxOR signal as % of negative control (100 = no effect), % at 10 µM; shares compounds with KCNQ2 enhance; actives 19% (n = 2,300); parental HEK293 cells, FluxOR thallium flux fluorescence; 0% = unstimulated blank wells;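 active = dye signal at least 3 control SD above or below untreated wells in both duplicates, raw fluorescence within 3, either direction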;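 note: percent is based on the flux ratio of peak minus minimum fluorescence over baseline F0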
CHO-K1 Tl ctr: alters thallium flux in parental CHO-K1 cells, KCNQ2 counter-screen | shares compounds with KCNQ2 enhance | FluxOR thallium flux fluorescence; zero = vehicle mean+3SD, 100% = vehicle-minus-blank window | activity increase over 3SD of controls, % at 10 µM | actives 43% (n = 1,200);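 active = signal rise of at least 3 SD above the untreated control mean, in both duplicate wells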;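 note: counter screen of KCNQ2 potentiator hits so any rise reflects channel-independent effects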
KCNQ1 pot spec: tests whether KCNQ2 potentiators also act on human KCNQ1; shares compounds with KCNQ2 enhance; CHO KCNQ1 stable, FluxOR thallium flux fluorescence; beyond 3SD, as % of vehicle-control signal; activation over 3SD threshold, % at 10 µM; actives 28% (n = 1,200); AID 2283;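 active = fluorescence ratio rise of at least 3 SD of vehicle wells above their mean, in both replicate wells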
KCNQ2 pot confirm: confirmation of rat KCNQ2 potassium channel potentiators. potentiation, less the hit threshold, % at 10 µM. CHO-KCNQ2 cells, FluxOR thallium flux fluorescence. AID 2287. actives 68% (n = 1,200). shares compounds with KCNQ2 enhance;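 active = fluorescence ratio rising 3 SD or more over the vehicle control mean in both replicates, plus primary screen hit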;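 note: peak minus minimum thallium fluorescence divided by baseline after K/Tl stimulus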
Kir2-1 sel: mouse Kir2.1 off-target activity of KCNQ2 potentiators; shares compounds with KCNQ2 enhance; HEK293 Kir2.1, FluxOR thallium flux fluorescence; activity over 3SD threshold, % at 10 µM; actives 2% (n = 1,200); AID 2345;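 active = fluorescence ratio rise of at least 3 SD above the vehicle-control mean, seen in both replicates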
KCNQ2 W236L MoA: potentiates the retigabine-insensitive rat KCNQ2 W236L mutant channel | shares compounds with KCNQ2 enhance | CHO KCNQ2-W236L, automated patch clamp current | current increase over 3SD of negative controls (%), active compounds read high, % at 25 µM | actives 10% (n = 940) | AID 2558;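 active = current increase at least 3 SD of the untreated controls above them in both duplicate recordings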
Of the large screens only hits and unclear results are named; the others gave an inactive call (follow-up assays come after a bar, where shown).

CN(CC(=O)Nc1cccc(F)c1)C(=O)c1cccc(S(=O)(=O)N2CC3(C)CC2CC(C)(C)C3)c1 (configuration not stated)	KCNQ2 enhance 9.2 | Kir21 confirm inactive | HEK293 Tl flux inactive | CHO-K1 Tl ctr 92 | KCNQ1 pot spec 16 | KCNQ2 pot confirm 1.7 | Kir2-1 sel inactive | KCNQ2 W236L MoA inactive
Cc1cccc(OCC(=O)NC(=S)Nc2ccccc2N2CCOCC2)c1C	none (no result: KCNQ2 enhance)
Cc1ccc2nc(Cl)c(CNCc3ccccc3)cc2c1	none (no result: KCNQ2 enhance) | Kir21 confirm 20.5% | HEK293 Tl flux inactive
O=C1NC(c2ccccc2)=C(c2nc3ccccc3s2)C(c2ccccc2)N1 (configuration not stated)	KCNQ2 enhance 5.9 | Kir21 confirm inactive | HEK293 Tl flux inactive | CHO-K1 Tl ctr 18 | KCNQ1 pot spec inactive | KCNQ2 pot confirm 8.2 | Kir2-1 sel inactive | KCNQ2 W236L MoA inactive
CC1=C(CC(=O)NCC(=O)NCC(=O)O)c2cc(F)ccc2/C1=C/c1ccc(S(C)=O)cc1 (configuration not stated)	none (no result: KCNQ2 enhance)
COc1cc(CNc2ccc(NC(C)=O)cc2)ccc1OCc1ccccc1C	KCNQ2 enhance 5.5 | Kir21 confirm inactive | HEK293 Tl flux inactive | CHO-K1 Tl ctr inactive | KCNQ1 pot spec inactive | KCNQ2 pot confirm inactive | Kir2-1 sel inactive
CC(=O)Nc1sc2c(c1C#N)CCC(C)C2 (configuration not stated)	none
CN(CC(=O)Nc1ccc(F)cc1)C(=O)COC(=O)COc1ccc(C#N)cc1	none
CCCCn1c(N)c(N(CC(C)C)C(=O)CCNC(=O)c2ccc(Br)cc2)c(=O)[nH]c1=O	none (no result: KCNQ2 enhance)
O=C1NC2(CCCCCC2)C(=O)N1Cc1ccccc1	KCNQ2 enhance 5.59 | Kir21 confirm inactive | HEK293 Tl flux inactive | CHO-K1 Tl ctr inactive | KCNQ1 pot spec inactive | KCNQ2 pot confirm inactive | Kir2-1 sel inactive
COc1ccc(-n2c(-c3ccc(Cl)cc3)c[n+]3c2CCc2ccccc2-3)cc1	none (no result: KCNQ2 enhance)
COC(=O)C1=C(C)N(Cc2ccccc2)C(=NCCc2ccccn2)N[C@H]1c1cccc(F)c1	none | Kir21 confirm 40% | HEK293 Tl flux inactive
COc1ccc(/C=C(/NC(=O)c2ccc(C)cc2)C(=O)N2CCCC2)cc1OC	none
CC(C)c1ccc(NC(=O)N2CCN(S(=O)(=O)c3ccccc3)CC2)cc1	KCNQ2 enhance 7.3 | CHO-K1 Tl ctr inactive | KCNQ1 pot spec inactive | KCNQ2 pot confirm inactive | Kir2-1 sel inactive | KCNQ2 W236L MoA inactive
C/C(=N\NC(=S)NCCc1ccccc1)c1ccc(O)cc1O	none
N#CC1=C(SCc2ccccc2)NC(=O)CC1c1ccccc1 (configuration not stated)	none (no result: KCNQ2 enhance) | Kir21 confirm 41% | HEK293 Tl flux inactive
CC(C)c1ccccc1NC(=O)COC(=O)C1(C)CC1(Cl)Cl (configuration not stated)	none
CCOC(=O)N1CCC(c2cc(=O)n3[nH]cc(C(=O)OC)c3n2)CC1	none (no result: KCNQ2 enhance)
C[C@H](NC(=O)c1ccccc1Cl)C(=O)OCC(=O)NNC(=O)c1cccs1	none
CCN(Cc1ccccc1)C(c1ccc(Cl)cc1)c1nnnn1C(C)(C)C (configuration not stated)	none (no result: KCNQ2 enhance)
C=CCc1cc(Cl)ccc1OCCOCCNC(C)CC (configuration not stated)	none | Kir21 confirm inactive | HEK293 Tl flux inactive
COC(=O)c1ccccc1NC(=O)c1nc(S(=O)(=O)Cc2ccccc2)ncc1Cl	none (no result: KCNQ2 enhance)
O=C(CP(=O)(c1ccccc1)c1ccccc1)N/N=C/c1cc(Br)cc(Br)c1O	none
CC(=O)/C(C#N)=C1\NC(=O)C(Cc2ccc(F)cc2)S1 (configuration not stated)	none
Cc1cc(C)c2c(n1)SCC(=O)N2CC(=O)Nc1cc(F)ccc1F	none (no result: KCNQ2 enhance)
O=C(NCc1ccc2c(c1)OCO2)c1nc(S(=O)(=O)Cc2ccccc2F)ncc1Cl	none (no result: KCNQ2 enhance)
